From PubChem BioAssay (NCI)
This is part of a sample that, as a whole, favours compounds with a hit. Of some 79,000 tested, about 15% had one in any assay. No stated cut-off is given here; in the data, active means growth inhibition above about 70%; inactive means the rest. Where a SMILES comes first, the peptide text is derived from it. [ ]: non-standard residue; d: D form. The star is where a group is joined. ξ: configuration not given here. NMeY = CN[C@@H](Cc1ccc(O)cc1)C(=O)O; Cbz = O=C(OCc1ccccc1)*; ξA = CC(N)C(=O)O

Columns and labels:
[1] = NCI Yeast Anticancer Drug Screen. Data for the rad50 strain (AID 155);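 further: 0% = growth of vehicle-only cultures of the same strain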; settings: S. cerevisiae rad50 strain growth inhibition; at 50.0 µM; active compounds read high
Procedure, shortened: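 Yeast carrying a defined DNA repair defect were exposed to test compounds, and growth was compared with vehicle-treated controls to give percent inhibition.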

[2] = NCI Yeast Anticancer Drug Screen. Data for the mec2-1 strain (AID 157); settings: S. cerevisiae mec2-1 strain, at 50.0 µM, active compounds read high
Procedure, shortened: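 Each compound was tested on mec2-1 yeast, a strain altered in DNA damage repair or cell cycle control. Growth inhibition is reported relative to vehicle.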

[3] = NCI Yeast Anticancer Drug Screen. Data for the sgs1 mgt1 strain (AID 161);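 further: 0% = growth of cultures given vehicle only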; settings: S. cerevisiae sgs1 mgt1 strain, at 50.0 µM, active compounds read high
Procedure, shortened: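 Genetically altered yeast, compound exposure, growth inhibition relative to vehicle.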

[4] = NCI Yeast Anticancer Drug Screen. Data for the cln2 rad14 strain (AID 165);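 further: 0% = growth equal to vehicle treated cultures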; settings: S. cerevisiae cln2 rad14 strain, at 50.0 µM, active compounds read high
Procedure, shortened: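 Test compounds were added to cln2 rad14 yeast cultures; inhibition of growth was then determined by comparison with vehicle treatment.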

[5] = NCI Yeast Anticancer Drug Screen. Data for the bub3 strain (AID 167); settings: S. cerevisiae bub3 mutant strain, at 50.0 µM, active compounds read high
Procedure, shortened: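 Compounds were applied to a genetically altered yeast strain carrying a cell-cycle control defect. Growth inhibition was scored against vehicle-treated controls.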

[6] = NCI Yeast Anticancer Drug Screen. Data for the mlh1 rad18 strain (AID 175); settings: S. cerevisiae mlh1 rad18 strain growth inhibition; at 50.0 µM; active compounds read high
Procedure, shortened: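 Inhibition values reflect reduced growth of mutant yeast versus vehicle-treated controls following compound exposure; the mutations affect DNA damage repair.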

Measured: growth inhibition

C/C(=N/N(C=O)C[n+]1ccccc1)C(CN(CC(C)C)CC(C)C)C(=O)Nc1ccc(C)cc1C (stereo unspecified)
inactive: [1] -10.4% | [2] 40% | [3] -14.5% | [4] 31.5% | [5] 19.9% | [6] 19.9%

COC(=O)N1C(c2ccccc2)C=CC(c2ccccc2)N1C(=O)OC (stereo unspecified)
inactive: [1] 12.7% | [2] 11.2% | [3] 10.2% | [4] 4.3% | [5] 17% | [6] 18.2%

CC(=O)Oc1cccc2ccccc12
inactive: [1] -23.4% | [2] -25.5% | [3] 1% | [4] -109% | [5] -36.8% | [6] -5.65%

O=C(O)CC(Cc1ccc2c(c1)OCO2)C(=O)O (stereo unspecified)
inactive: [1] -5.6% | [2] -2.35% | [3] -34.2% | [4] -33.9% | [5] -54.6% | [6] 2.55%

CC1=Cc2cc3[n-]c(cc4nc(cc5[n-]c(cc1n2)c(C)c5CCC(=O)O)C(CCC(=O)O)=C4C)cc3C.[Cu+2]
inactive: [1] 0.9% | [2] -0.9% | [3] 10.3% | [4] -49.5% | [5] 15.2% | [6] -0.5%

COc1ccc(/C(=N\N=C(N)N)C(c2ccc(OC)cc2)C2OC(=O)c3ccccc32)cc1 (stereo unspecified)
inactive: [1] -12.2% | [2] -4.85% | [3] -4.65% | [4] -64.8% | [5] 16% | [6] -18.7%

OCC1OC(Oc2ccccc2)C(O)C(O)C1O (stereo unspecified)
inactive: [1] 8.15% | [2] 30.6% | [3] 21.8% | [4] -1% | [5] 33% | [6] 24.1%

CCCCCCCCCCCCC#N
inactive: [1] -20.8% | [2] -16.1% | [3] -1.15% | [4] -32.9% | [5] -5.2% | [6] 7.85%

CCCCN=C(OC1C=CCCC1)SC (stereo unspecified)
inactive: [1] -12.8% | [2] -25.6% | [3] -14.6% | [4] 9.95% | [5] -4.7% | [6] -7.7%

NS(=O)(=O)c1ccc(NC(=O)CC(=O)c2ccccc2)cc1
inactive: [1] -57.4% | [2] -32.7% | [3] -36% | [4] 0.35% | [5] -25.6% | [6] -38%

CCC(C)CCC(=O)C(C)C=O (stereo unspecified)
inactive: [1] -0.8% | [2] -7.3% | [3] 3% | [4] -5.9% | [5] -6.2% | [6] -3.85%

COc1ccc(C=C(c2ccc(OCc3ccccc3)cc2)c2ccc(OCc3ccccc3)cc2)cc1
inactive: [1] 13.2% | [2] -7.7% | [3] 6.55% | [4] 7.5% | [5] -28.1% | [6] -28.1%

[N-]=[N+]=Nc1ccccc1C(=O)N1C(=O)c2ccccc2C(=O)N(C(=O)c2ccccc2N=[N+]=[N-])c2ccccc21
inactive: [1] 1.35% | [2] 7.9% | [3] 0.8% | [4] 0.35% | [5] 11.9% | [6] -6.4%

CC1CCN(C(=O)Nc2ccccc2)CC1
inactive: [1] -7.1% | [2] -17.2% | [3] 4.9% | [4] -51.3% | [5] -6.05% | [6] -10.7%

O=[N+]([O-])c1cc(O)ccc1O
inactive: [1] 5.4% | [2] 5.45% | [3] 0% | [4] -10.7% | [5] -1% | [6] 12%

Cc1[nH]c(=O)[nH]c(=O)c1C(=O)N(CCO)Cc1ccccc1
inactive: [1] -39.5% | [2] -21.4% | [3] -24.9% | [4] 7.7% | [5] 11.7% | [6] -15.9%

CC1(C)CN2C(c3ccccc3)=NN(c3ccccc3)C2(C)C1 (stereo unspecified)
inactive: [1] -5.85% | [2] -18.4% | [3] 20.9% | [4] -23.1% | [5] 50.4% | [6] 6.15%

COC(=O)CC(=O)C=P(c1ccccc1)(c1ccccc1)c1ccccc1
inactive: [1] -3.2% | [2] -4.15% | [3] -3.15% | [4] 6.3% | [5] -17.5% | [6] -2.15%

Clc1ccccc1C(Cl)c1ccccc1 (stereo unspecified)
inactive: [1] 3.3% | [2] -14.2% | [3] -5.95% | [4] -21.6% | [5] -10.7% | [6] -6.25%

CCOC(=N)CC(=O)NC(C)c1ccccc1 (stereo unspecified)
inactive: [1] 2.25% | [2] -3.6% | [3] -6% | [4] 14.3% | [5] 0.15% | [6] 1.85%

CCCCCCCCc1cc(CN2CCOCC2)c(O)c(CN2CCOCC2)c1
inactive: [1] 25.1% | [2] 14.6% | [3] 22.2% | [4] 24.4% | [5] 12.8% | [6] 21.6%

COc1ccc(C(c2cc3c(cc2O)OCO3)N2CCCC2)cc1 (stereo unspecified)
inactive: [1] 17% | [2] -0.5% | [3] 15.9% | [4] -25.1% | [5] 12.1% | [6] 21.2%

COc1ccc(C[C@@H](C(=O)N[C@@H](C)C(N)=O)N(C)C(=O)[C@@H]2CCCN2C(=O)[C@H](CC(C)C)NC(=O)C(C)NC(=O)OCc2ccccc2)cc1 (stereo partly specified) (Cbz-[ξA]LP[NMeY](Me)A-NH2)
inactive: [1] 29.1% | [2] 28.9% | [3] -7.95% | [4] -4% | [5] -38.2% | [6] -44.2%

O=C1C(Cl)N(c2ccc(Cl)cc2Cl)C1c1c[nH]c2ccccc12 (stereo unspecified)
inactive: [1] -14.4% | [2] -13.9% | [3] -16.7% | [4] 3.05% | [5] 2.95% | [6] -20.4%

CC(c1ccccc1)C1(C)NC(=O)NC1=O (stereo unspecified)
inactive: [1] -12.4% | [2] -24.7% | [3] -2.1% | [4] -4.1% | [5] 6.55% | [6] -10.1%

CN(C)CCSC(=Nc1ccccc1)N1CCCCC1
inactive: [1] -32.8% | [2] 1.7% | [3] -9.5% | [4] 30.9% | [5] 8.15% | [6] -9.6%

CC(c1ccccc1)C(C)(C#N)c1ccccc1 (stereo unspecified)
inactive: [1] 2.8% | [2] 23.1% | [3] 15.8% | [4] 33.5% | [5] 10.5% | [6] 40.4%

N#CCc1c(F)c(F)c(F)c(F)c1F
inactive: [1] 6.8% | [2] 5.75% | [3] 14.4% | [4] 3.2% | [5] 10.5% | [6] 2.6%

Cc1ccc(S(=O)(=O)OC2C3OC(C)(C)OC3OC2C(c2cc(O)c3c(c2O)C(=O)c2ccccc2C3=O)c2cc(O)c3c(c2O)C(=O)c2ccccc2C3=O)cc1 (stereo unspecified)
inactive: [1] -35.5% | [2] -25.6% | [3] -11.6% | [4] -5% | [5] -8.2% | [6] -25.1%

O=NN(CCCl)C(=O)N(C1CCCCC1)C1CCCCC1
inactive: [1] 8.5% | [2] -3.95% | [3] 12.1% | [4] 3.35% | [5] 5% | [6] 27.7%

COc1ccc(CC(C)C(C)Cc2ccc(OC)c(OC)c2)cc1OC (stereo unspecified)
inactive: [1] 4.9% | [2] 9.15% | [3] 1.6% | [4] -4.75% | [5] 4.25% | [6] -3.6%

N#CC1=C(S)N(C2OC(CO)C(O)C(O)C2O)C(c2ccccc2)=CC1c1ccco1 (stereo unspecified)
inactive: [1] 36.1% | [2] 13% | [3] 4.85% | [4] -12.4% | [5] -3% | [6] 27.6%

COC(=O)CC1CSCC1=O (stereo unspecified)
inactive: [1] 7.5% | [2] 22.1% | [3] 5.95% | [4] -12.5% | [5] 12.6% | [6] 11.2%

COc1ccc(NC(=O)CCC2=CC(=O)CC(c3ccccc3)O2)cc1 (stereo unspecified)
inactive: [1] 2.9% | [2] 9.65% | [3] 2.35% | [4] 25.3% | [5] -8.45% | [6] -5.05%

CCOC(=O)CSC(=O)NCCCl
inactive: [1] 21.1% | [2] -0.5% | [3] -2.8% | [4] 8.45% | [5] 17.6% | [6] 9.1%

CC1(C)COCN1COCCOCN1COCC1(C)C
inactive: [1] 10.2% | [2] -18% | [3] -1.55% | [4] 7.05% | [5] -25.9% | [6] -56.6%

CC(CO)(CO)CN1CCCCC1
inactive: [1] -2.25% | [2] 5.2% | [3] -1.85% | [4] -36.5% | [5] -12.4% | [6] 1.8%

CC(=O)OC1CCC2(C)C(CCC3C2C(=O)C(Br)C2(C)C(C(C)=O)CCC32)C1 (stereo unspecified)
inactive: [1] -1.2% | [2] 0.5% | [3] 7.95% | [4] 16.9% | [5] 13.3% | [6] 25.4%

CN(C)CCNC(=O)c1nc([N+](=O)[O-])cn1C
inactive: [1] 31.9% | [2] 3.55% | [3] -2.25% | [4] 7.35% | [5] 20.4% | [6] -69.2%

CN1C(=O)C2C=CC1c1ccccc12 (stereo unspecified)
inactive: [1] -0.75% | [2] -3.95% | [3] -8.8% | [4] -37% | [5] -6.5% | [6] 2.55%

O=C1CSC(c2ccc([N+](=O)[O-])cc2)N1c1nncs1 (stereo unspecified)
inactive: [1] -10.9% | [2] -6.8% | [3] 7.25% | [4] -2.65% | [5] -8.7% | [6] 0.55%
